High-throughput results deposited in PubChem BioAssay by Milwaukee Institute for Drug Discovery.
Shown are actives, neighbours in structure and some others; about 7.6% of the full set was active somewhere.
NS3h inh CB – hepatitis C NS3 helicase inhibition, primary screen. NS3h Cy5-dT15 DNA binding, fluorescence polarization. inhibition, % at 100 µM. hit rate 1.6% among 16,000. AID 687043;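 active means inhibition above the average over every tested compound plus 3 SD, cut at about 40% in these data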
Cy5 interf NS3h – Cy5 fluorescence interference, HCV helicase counter-screen; Cy5-dT15 DNA with NS3h; actives lie on both sides; signal over control mean, under 1 quenches; fluorescence interference ratio at 100 µM; hit rate 6% among 16,000; AID 720488;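 active means compound fluorescence over control fluorescence at most 0.8, a quencher, or at least a set upper limit, an enhancer; inactive means ratio between 0.8 and the set upper limit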
Active calls of the source: *.

SMILES	NS3h inh CB	Cy5 interf NS3h
Nc1nc2c(s1)-c1ccccc1CC2	29	1.2*
O=C(Nc1ccc(-c2nc3ccccc3o2)c(O)c1)c1ccc(-c2cccc([N+](=O)[O-])c2)o1	-26	0.77*
CC(=O)N=C1SC2CS(=O)(=O)CC2N1c1c(Cl)cccc1Cl (stereo not given)	12	1.3*
Cc1ccc(NC(=S)NC(=O)/C=C/c2ccccc2)cc1C	16	1
CCOc1c(Br)cc(/C=C(\C#N)c2nn(CCO)c(N)c2C#N)cc1OC	-25	0.79*
COc1ccc(-c2noc(-c3ccc(C(C)(C)C)cc3)n2)cc1OC	22	0.95
N#C/C(=C/c1ccc(-c2ccc(C(=O)O)c(Cl)c2)o1)C(=O)Nc1ccccc1	16	0.98
CN(CCS(=O)(=O)OCC(F)(F)F)c1ccc(C=O)cc1	2	1.1
COc1ccc(NC(=O)CSc2nc3ccccc3s2)c(OC)c1	4	0.63*
CC(=O)Nc1ccccc1C(=O)N1CCC(Cc2ccccc2)CC1	5	1
O=C(Nc1ccccc1CO)c1cccc(F)c1	1	0.95
CC(=O)C12c3ccccc3C(c3ccccc31)C1C(=O)N(c3cccc(C(=O)O)c3)C(=O)C12 (stereo not given)	8	0.93
COC(=O)c1ccc(-c2ccc(/C=C3/SC(=S)N(C)C3=O)o2)cc1	-7	0.88
Cc1c(Cl)c(C(F)(F)F)nn1CC(=O)Nc1ccccc1C(F)(F)F	2	1
CN(C)c1ccc(NC(=O)c2ccc(I)cc2)cc1	15	0.93
O=c1/c(=C/c2cn(-c3ccccc3)nc2-c2ccccc2)sc2nc3ccccc3n12	11	1.2
COc1ccc(OC)c(NC(=O)c2ccc(I)cc2)c1	17	0.89
O=C(Nc1ccc(O)cc1)c1ccc2c(c1)C(=O)N(c1ccc([N+](=O)[O-])cc1)C2=O	0	0.65*
COc1ccccc1N1C(=O)C(=Cc2cccn2C)C(=O)NC1=S	44*	0.68*
O=C1/C(=C/c2ccccc2[N+](=O)[O-])SC(=S)N1c1cccc(C(F)(F)F)c1	-2	0.76*
O=C(/C=C/c1ccc(F)cc1)Nc1cccc2ncccc12	14	0.92
C=CCOc1ccc(/C=C2\SC(=S)N(c3ccc([N+](=O)[O-])cc3)C2=O)cc1OC	4	1
COCCCN1C(=O)/C(=C\c2ccc(Cl)c(Cl)c2)C(C(=O)OC)=C1C	8	0.9
COc1ccc2c(-c3ccccc3)cc(=O)[nH]c2c1	2	0.98
Cc1ccc2nsnc2c1NC(=O)c1ccc(-c2ccc([N+](=O)[O-])cc2)o1	-4	0.88
SMILES	NS3h inh CB	Cy5 interf NS3h
COc1cc(C=O)cc(Br)c1OCc1ccccc1Cl	8	1
Cc1ccc(Cl)cc1NC(=O)C1CC(=O)N(c2ccc(Br)cc2)C1 (stereo not given)	-20	1
O=C(N/N=C\c1ccc[nH]1)c1ccccc1[N+](=O)[O-]	15	0.67*
CC1CCN(CC(O)COc2ccccc2C(C)(C)C)CC1 (stereo not given)	6	1
COc1ccc(CN2C(=O)NC(=O)/C(=C\C=C\c3ccccc3)C2=O)cc1	-27	1.9*
O=C(COc1ccc2ccccc2c1)Nc1ccccc1C(=O)Nc1ccccc1	-11	1.1
CC(Oc1ccc(Br)cc1)C(=O)N/N=C\c1ccccc1O (stereo not given)	4	1
Cc1cc2c(cc1[N+](=O)[O-])-c1c(ssc1=S)C(C)(C)N2	21	1.1
CS(=O)(=O)N(CC(=O)N(Cc1ccccc1)Cc1ccccc1)c1ccc(Cl)cc1	25	0.68*
CCOc1ccccc1NC(=O)C(N)=O	-2	0.94
COc1cc(-c2noc(/C=C/c3ccccc3)n2)cc(OC)c1OC	12	0.99
Cc1nc(-c2ccccc2)nc2[nH]ccc(=O)c12	4	0.8*
Cc1cccc(N(CC(O)CN(Cc2ccccc2)Cc2ccccc2)S(=O)(=O)c2ccccc2)c1 (stereo not given)	21	0.7*
O=C1NN(c2ccccc2)C(=O)/C1=C/c1cccn1-c1ccc([N+](=O)[O-])cc1	30	0.61*
CCOC(=O)CSc1nc2sc3c(c2c(=O)n1C1CCCCC1)CCCC3	-12	1.1
CCN1C(=O)/C(=C\c2ccc(OCCOc3cccc(OC)c3)c(OC)c2)SC1=S	26	0.95
CC(=O)c1cccc(NC(=O)/C=C/c2ccccc2Cl)c1	31	1.1
O=C(NCC(O)c1ccccc1)C(=O)Nc1ccc(F)cc1 (stereo not given)	9	1
CCc1cc2c(=O)c(-c3nc4ccccc4s3)c(C)oc2cc1OS(C)(=O)=O	7	1.2*
Cc1c(Cl)c(=O)oc2cc(OCc3ccc(Cl)cc3)ccc12	3	1
CCOC(=O)c1c(NC(=O)c2sc3cc(C)ccc3c2Cl)sc(C(N)=O)c1C	7	0.79*
COc1cc(/C=C2/C(=O)N(c3ccccc3)N=C2C)cc([N+](=O)[O-])c1O	4	0.93
COc1cc(C2Nc3ccccc3C(=O)N2c2ccc(F)cc2)cc(OC)c1OC (stereo not given)	2	1
COc1ccccc1/C=N\N=C1/NC(=O)C(CC(=O)Nc2cccc(C)c2C)S1 (stereo not given)	15	1
